# In ChEMBL document CHEMBL3988442, “University of Dundee, Small-Polar-MMV Screening Library” (2021):
# The whole screen tested about 48,000 compounds, of which about 13,000 (27%) showed an effect of 50% or more. The list shows a part of the results.
# Tested on: Wolbachia pipientis
# Experiment: Anti-Wolbachia Cell-Based Screen
# Type: functional
# Set-up: scale not given: in the data most compounds retested in dose-response had high values
# Settings: 5 µM
row,Compound,Percent Effect [%]
1,CCC(=O)N1CCC(NC2CCCC2)C1 (stereo unspecified),-2.557
2,CC(C)Cc1noc(COc2ccc(N(C)C(N)=O)cc2)n1,-17.39
3,CCCn1ncc(C(=O)N2CCN(C3Cc4ccccc4C3)CC2)c1C,1.653
4,Cc1cc(C)n2nc(CC(=O)N[C@H]3C[C@H]4CN(C)CCN4C3)nc2n1,-5.28
5,O=C(O)C(F)(F)F.O=C(c1ccsc1)N1CCC2(CCN(Cc3ccccn3)C2=O)C1 (stereo unspecified),124
6,O=C1CCCN1CCN1CC[C@@]2(O)CCN(c3ncccn3)C[C@H]2C1,-11.72
7,COc1ncccc1CNC(=O)c1cccnc1O,-6.886
8,CO[C@@H]1CN(c2ccccc2)S(=O)(=O)[C@@]12CCN(C(C)=O)C2,94.97
9,Cn1cnnc1Sc1ccc(NC(=O)C2CC2)cc1Cl,-0.08341
10,Cc1cc(N2CCN(C(=O)CCc3scnc3C)CC2)cc(C)n1,13.55
11,CCCS(=O)(=O)N1CCN(CC(F)(F)F)CC1,16.36
12,O=C(O)CC(O)(CC(=O)O)C(=O)O.c1ccc(CC2CCN(Cc3ccnc(-c4cccnc4)n3)CC2)cc1,2.968
13,NS(=O)(=O)CCNC(=O)c1ccc(OCc2ccccc2)nc1,5.557
14,O=C1CC(C(=O)O)C2(CCN(C(=O)Nc3ccccc3Cl)CC2)N1 (stereo unspecified),8.972
15,O=C(COC1CCCCC1)Nc1ccn(Cc2ccccn2)n1,-1.457
16,O=S(=O)(N1CCOCC1)N1CCc2sccc2C1,7.177
17,CCS(=O)(=O)NCCNC(=O)c1cnc(-c2ccccc2)nc1,1.605
18,O=C(CCc1cc(Cl)no1)N1CCCCC1CCn1ccnc1 (stereo unspecified),-6.627
19,CN(C)C(=O)CN1CCN(C(=O)c2cnn(-c3ccccc3Cl)c2)CC1,104.8
20,O=C(c1coc(CN2CCN(c3ccccc3F)CC2)n1)N1CCCC1,-9.887
21,Cc1nc(C2CCCN(C(=O)c3ccc(S(C)(=O)=O)cc3)C2)no1 (stereo unspecified),120.9
22,CN1CCCC2(CCN(c3cccc(C#N)n3)C2)C1=O (stereo unspecified),8.303
23,CCc1cnc(NC2CCc3c(ccc(=O)n3C)C2)nc1 (stereo unspecified),-4.602

row,Compound,Percent Effect [%]
1,Cc1n[nH]c(C2CN(C(=O)c3ccn(C)c(=O)c3)CCO2)n1 (stereo unspecified),0.6849
2,O=C(CSc1nccc(-c2ccc3c(c2)OCO3)n1)N1CCOCC1,110.7
3,CS(=O)(=O)N1CCN(Cc2cccs2)CC(C(N)=O)C1 (stereo unspecified),99.35
4,CCN1CC(c2ccccc2)CC2(CCN(Cc3ncc[nH]3)CC2)C1 (stereo unspecified),-4.226
5,CSCC(C)(O)CNC(=O)c1ccc(F)cc1Cl (stereo unspecified),16.17
6,CCNC(=O)c1nnc2ccc(N3CCOCC3)cc2n1,17.66
7,CCc1ccc(NC(=O)C2CCN(C(=O)COC)CC2)cc1,-3.205
8,CC(C)c1cccc(CSc2nnc(Cn3cncn3)o2)n1,-1.93
9,CN1CCN(C2CCN(Cc3noc(C4CC4)n3)CC2)C1=O,10.17
10,Cc1nnc2n1CCN(C(=O)COCCOc1ccccc1)C2,6.355
11,CCCn1cc(C(=O)n2nc(C)cc2C)c(S(=O)(=O)N2CCSCC2)n1,-15.72
12,CC(C)c1ccc(C(N)c2cccs2)cc1 (stereo unspecified),-4.854
13,CN(Cc1ccncc1)C(=O)c1ccc(F)c(NS(C)(=O)=O)c1,4.431
14,Cl.c1cnc2c(c1)cc([C@@H]1CCCO1)n2CCN1CCCCC1,85.05
15,Cc1ccc(C(=O)N2CCN3C[C@H](Oc4cccc(F)c4)C[C@H]3C2)cn1.O=C(O)C(F)(F)F.O=C(O)C(F)(F)F,3.581
16,CCc1noc(C(C)N2CCC(NC(=O)c3ccc(C)s3)CC2)n1 (stereo unspecified),-3.823
17,O=C(O)C(F)(F)F.O=C(O)C(F)(F)F.O=C(O)CN1CCC(F)(F)C2(CCN(c3ccccc3)C2)C1 (stereo unspecified),-5.23
18,COc1cc2nc3n(c(=O)c2cc1OC)CCN(C(=O)C(C)(C)C)CC3,130.5
19,CS(=O)(=O)N1CCC(C(=O)N2CCN(Cc3cccc(Cl)c3)CC2)CC1,-5.012
20,Cc1csc(CN2CCC[C@]3(C[C@H](OCC4CC4)CO3)C2)n1,94.91
21,O=C1CC2(CCN(Cc3ncc[nH]3)CC2)CN1Cc1cc(F)cc(F)c1,5.031
22,Cc1cc(C)n(CC2CCCN2C(=O)c2ccc3c(c2)nnn3C)n1 (stereo unspecified),-2.526
23,Fc1ccc(N2CCC3(CC2)CC(OCc2cccnc2)CO3)cc1.O=C(O)C(F)(F)F (stereo unspecified),-13.34

row,Compound,Percent Effect [%]
1,CCN(Cc1ccccc1)C(=O)CCN1C[C@@H](C(=O)O)[C@H](C2CC2)C1,110.3
2,Cc1ccc(C(=O)N2CCCCC2CN(C)C)cc1 (stereo unspecified),107.2
3,Cc1ncc(CNC(=O)CCOc2ccccc2)c(C2CCCN2C)n1 (stereo unspecified),-4.417
4,Cc1cc(S(=O)(=O)Nc2onc(C)c2C)sc1C,-16.29
5,O=C(NCC1(O)CCOC1)NCC1(c2ccccc2Cl)CCC1 (stereo unspecified),17.28
6,O=C(OCc1cc(=O)n2cc(Br)ccc2n1)c1ccc2c(c1)OCO2,110.5
7,COc1ccnc(N2CCN(C(=O)NCc3ccc(C)s3)CC2)n1,-6.706
8,Cc1ccc(NC(=O)c2cccc(N(C)C)c2)nc1,-7.622
9,O=C(O)c1cn(CC2CCCN(c3ccc4ccccc4n3)C2)nn1 (stereo unspecified),-23.62
10,CN(Cc1ccco1)C(=O)CN1CCCC1Cn1cccn1 (stereo unspecified),-1.962
11,Cc1cc(NC(=O)NCC(c2ccsc2)N(C)C)n(C)n1 (stereo unspecified),-2.678
12,CNC(=O)NCC1CCC2(CCN(C(=O)c3ccccc3)CC2)CO1 (stereo unspecified),108.3
13,Fc1ccc(Oc2ccc(CNCC3CNc4ccnn4C3)cn2)cc1 (stereo unspecified),99.62
14,Cc1nccn1-c1ccc(CNC(=O)c2ccc[nH]2)cn1,15.47
15,O=C(c1ccoc1)N1CCCN(CC2CCOc3ccccc3C2)CC1 (stereo unspecified),-7.228
16,COCCC(=O)N1CCC2(CCN(Cc3ccc(C)cc3)CC2)C1.O=C(O)C(F)(F)F,-24.32
17,CN1CCN(CCCNCc2cc(O)c3cc(F)ccc3n2)CC1,-16.72
18,Cc1cccc(-c2noc(CN3CC(n4cccn4)C3)n2)c1,120.1
19,O=C(NCCc1c[nH]cn1)C1CCCN(C2CCOCC2)C1 (stereo unspecified),-7.633
20,CCN1C[C@@H]2CN(S(=O)(=O)c3cccs3)C[C@@H]2C1=O,-17.06
21,CCc1nccn1C1CCCN(C(=O)c2cc(C3CC3)on2)C1 (stereo unspecified),0.1203
22,Cc1ccc(OCCCC(=O)NC(C)c2ccc(S(N)(=O)=O)cc2)cc1 (stereo unspecified),31.07
23,Cc1cc(CN2CCCC2c2noc(C3CC3)n2)c2ccccc2n1 (stereo unspecified),1.295

row,Compound,Percent Effect [%]
1,CN1CCCC(N2CCN(c3nc4ccccn4c3C#N)CC2)C1 (stereo unspecified),6.11
2,c1cc(CNc2ncc(-c3cnccn3)c(C3CC3)n2)ccn1,244.3
3,O=C(NC1CCN(c2ncccn2)CC1)c1cc2c([nH]c1=O)CCC2,7.428
4,CCc1ccc2c(c1)C(CCNC(=O)Cc1cccc(F)c1)C(=O)N2 (stereo unspecified),1.678
5,O=C1NCCCCC1NC(=O)N1CCc2ccccc21 (stereo unspecified),-9.694
6,Cc1cc(C)n(CC(C)NC(=O)c2cc(CN3CCC(O)CC3)on2)n1 (stereo unspecified),-12.5
7,CN(C)C(=O)[C@H]1C[C@H]2OCC[C@H]2N(CCOc2ccc(Cl)cc2)C1.O=C(O)C(F)(F)F,-1.97
8,CCOC(=O)c1coc(N2CCC(C(C)N3CCCC3)CC2)n1 (stereo unspecified),0
9,N#Cc1ccc(NCc2cccc(OCC3CCCO3)c2)nc1 (stereo unspecified),63.12
10,O=C(O)C(F)(F)F.O=C(c1ccccn1)N1CCOC2(COCCN(Cc3cc[nH]n3)C2)C1 (stereo unspecified),-2.383
11,CC(CO)NCc1csc2c1CCCC2 (stereo unspecified),1.325
12,N#CC1COCCN1C(=O)c1ccc2[nH]ccc2c1 (stereo unspecified),142.7
13,CC(C)[C@@H]1CN(CCOc2ccc(Cl)cc2)C[C@H]1NS(C)(=O)=O,1.84
14,COCCCNc1nc(CNC(C)=O)cc(-c2ccco2)n1,96.87
15,O=C(c1ccccc1)N1CCO[C@@H]2CN(Cc3ccc[nH]3)C[C@@H]2C1,106.1
16,CCc1c(C(=O)O)nnn1-c1ccc(C)cc1C,82.86
17,OCC1(O)CCCN(Cc2noc(-c3ccccc3)n2)CC1 (stereo unspecified),104.1
18,COCC1CN(c2ccc3c(Cl)ccnc3c2F)CCO1 (stereo unspecified),-23.97
19,Cc1cc(C)cc(-c2cccc(CC3(C(=O)O)CCOCC3)c2)c1,-21.94
20,CCCS(=O)(=O)N1CCN(c2cc(-n3ccnc3)nc(C)n2)CC1,-9.543
21,CNC(=O)c1ccc(N(C)C2CCC2)nn1,-0.7532
22,CCc1nc(C)sc1CN1C[C@@H](C)[C@@](C)(O)C1,98.2
23,Cc1ccc(N2CCCC(N3CCN(CC(F)F)CC3)C2=O)cc1 (stereo unspecified),-21.44

row,Compound,Percent Effect [%]
1,CCC(NC(=O)CN(C)Cc1ccc(C)o1)c1ccc(Br)cc1 (stereo unspecified),7.959
2,CC(C)(C)S(=O)(=O)CCNC1CSCCc2ccccc21 (stereo unspecified),8.355
3,CCN(CC)C(=O)CC[C@@H]1CNC(=O)[C@@H]2C[C@H](NC(=O)C3CC3)CN12,-0.8785
4,Cc1cccc(CNC(=O)C2CCC(=O)N(Cc3ccccc3F)C2)n1 (stereo unspecified),-24.63
5,O=C(NCCNc1cnccn1)C1CCN(C(=O)N2CCCC2)CC1,14.69
6,N#Cc1ccccc1CN1CCCC(c2nccn2CC2CCC2)C1 (stereo unspecified),17.05
7,CC(C)n1nc2c(cc1=O)CN(Cc1nc(-c3ccoc3)no1)CC2,17.12
8,O=C(NCc1cccc(C(F)(F)F)c1)C(c1cccnc1)N1CCCC1 (stereo unspecified),-10.57
9,CCN(Cc1cnn(CC)c1)C(=O)Cn1c(=O)ccc2ccccc21,8.668
10,CCC(CO)N(Cc1ccco1)C(=O)c1ccccc1SC (stereo unspecified),-1.914
11,CN(C)C(=O)NC1COC2(CCN(Cc3ccc(N(C)C)cc3)CC2)C1 (stereo unspecified),6.702
12,Cn1c(=O)c2c(n3ncnc13)NC(=O)CC2c1cccc(Br)c1 (stereo unspecified),114.2
13,CC(=O)N1CCc2ccc(NC(=O)c3cn(C)nn3)cc2C1,105.1
14,CC(C)CCNC(=O)C1CCCN1C(=O)Nc1cccc(F)c1 (stereo unspecified),134.2
15,c1ccc(C(CC2CN(Cc3c[nH]cn3)CCO2)c2ccccc2)cc1 (stereo unspecified),106.4
16,COCCN1CCC2(CC1)CN(CCn1cccn1)C(=O)CO2.O=C(O)C(F)(F)F,-17.67
17,CC(=O)N1CCC(C)(c2cc(C(=O)NCC(C)(C)C)nc(C)n2)CC1,109.7
18,CCCN1CCCN(CCCOc2cccc(C#N)c2)CC1,7.264
19,CO[C@@H]1CCN(c2nnc(C)s2)C[C@@H]1Cc1cccc(C)c1.O=C(O)C(F)(F)F,98.33
